# PubChem BioAssay (NCATS)
# Unmarked numbers belong to inactive results. Records with an inconclusive call do not appear. A call without a number means that no potency is given here. Calls of active or inactive are those of the source. Calls follow the shape of the dose curve; as a rule, active = well fitted curve in the direction sought with a large enough effect; inconclusive = small, poorly fitted or top-dose-only effect, or another doubt; inactive = no such curve, though single readings can be large; an effect the other way counts as inactive or inconclusive.
# Columns and labels:
# Furin (Homo sapiens) = Furin (Homo sapiens) (UniProt P09958); experiment: Furin counterscreen qHTS for Zika virus inhibitors (AID 1347149); also: nearly all actives have a fitted effect of over 70% in size; also: potency is read from the fitted curve at half-maximal effect;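 as to activity change, negative = inhibition: purified recombinant full-length human furin enzyme at 5 nM; fluorescence gain from furin cutting a BOC-RVRR-AMC peptide substrate over 15 min; top concentration of the series differs between compounds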
# Procedure, shortened: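 Counterscreen measures cleavage of 2 microM BOC-RVRR-AMC, below its ~15 microM Km, by 5 nM full-length human furin at pH 7.0 after a 15-min compound preincubation. Inhibition derives from the 15-min fluorescence increase at 37C.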
# [1] = Confirmatory screen GU Rhodamine qHTS for Zika virus inhibitors qHTS (AID 1347157); also: nearly all actives have a fitted effect of over 70% in size; also: potency is read from the fitted curve at half-maximal effect
# Procedure, shortened: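 Noncovalent NS2B hydrophilic domain/NS3 protease complex (25 nM final) in 10 mM Tris-HCl pH 8.0, 0.01% Tween 20, preincubated 15 min with compounds (up to 114 microM), then 1.5 microM Rhodamine110 substrate. Fluorescence change over 15 min fitted to 4-parameter Hill.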
# [2] = Tertiary RLuc qRT-PCR qHTS assay for Zika virus inhibitors (AID 1347169); also: top concentration of the series differs between compounds; nearly all actives have a fitted effect of over 55% in size
# Procedure, shortened: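 Vero cells (1,000 per well) plated overnight at 37 degrees C, treated with compound in DMSO, then infected with recombinant ZIKV-RLuc (Cambodian) at MOI 1-2 for 48-72 hrs. Live-cell Renilla luciferase substrate added; luminescence read after 1-1.5 hrs.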
# [3] = Confirmatory screen NINDS Rhodamine qHTS for Zika virus inhibitors (AID 1347161); also: nearly all actives have a fitted effect of over 60% in size; also: potency is read from the fitted curve at half-maximal effect;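 as to activity change, negative = inhibition: purified Zika NS2B-NS3 protease with linked NS2B cofactor domain and Rhodamine110 peptide substrate; series mostly up to about 110 µM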
# Procedure, shortened: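 Single-chain NS2B-NS3 protease, 25 nM, pH 8.0; compounds preincubated 15 min. Activity: Rhodamine110 release from 1.5 microM substrate over 15 min, room temperature, data fitted to 4-parameter Hill.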
# [4] = target: Calcium and integrin-binding protein 1 (Homo sapiens) (UniProt Q99828); experiment: Primary qHTS for Identification of Calcium Integrin Binding Protein 1 (CIB1) Competitor (AID 1508620);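 also: GST tagged CIB1 binding a fluorescein labelled alphaIIb integrin peptide tracer; top concentration of the series differs between compounds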
# Procedure, shortened: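 Fluorescence polarization competition: GST-tagged CIB1 (1 uM final) preincubated with compound 15 min at room temperature, then FITC-labelled alphaIIb peptide (100 nM final) added. After 15 min at room temperature, polarization read at Ex 480/Em 540.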
# [5] = system: Zika virus NS2B-NS3 protease (linked construct); experiment: 384 well plate NINDS Rhodamine confirmatory qHTS for Zika virus inhibitors (AID 1347164);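 also: fluorescence from protease cleavage of Ac-LKRR-rhodamine 110 substrate; potency is read from the fitted curve at half-maximal effect; nearly all actives have a fitted effect of over 65% in size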
# Procedure, shortened: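 Linked protease at a final 5 nM, 30 nM or 60 nM was preincubated ~15 min with compounds, then given 10 microM Ac-LKRR-Rhodamine 110. Fluorescence (ex 485/em 538 nm) after 25 min in the dark at room temperature.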
# [6] = ZIKV-mCherry secondary qHTS for Zika virus inhibitors (AID 1347158); also: top concentration of the series differs between compounds
# Procedure, shortened: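 Compounds were tested in Vero monkey kidney cells infected with recombinant mCherry-expressing Zika virus at MOI 1 for 48-72 h at 37 °C. Fixed cells were nuclear-stained and imaged, and infection rate was taken as the fraction of mCherry-positive cells.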
# [7] = system: Zika virus NS2B-NS3 protease (linked); experiment: 384 well plate NINDS AMC confirmatory qHTS for Zika virus inhibitors (AID 1347163); also: nearly all actives have a fitted effect of over 50% in size; also: potency is read from the fitted curve at half-maximal effect;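 as to activity change, negative = inhibition: linked protease at 5 30 or 60 nM final depending on run; fluorescence of AMC released from Ac-VKTGKR-AMC peptide cleaved by the protease; top concentration of the series differs between compounds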
# Procedure, shortened: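 Fluorescence at 355/460 nm was read after 25 minutes of cleavage of 30 microM Ac-VKTGKR-AMC at room temperature, in the dark. Before substrate addition, compounds (up to 1 mM final) sat ~15 minutes with 5, 30 or 60 nM linked protease. Signals were normalized to no-enzyme and no-inhibitor wells.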
# [8] = Confirmation and Secondary Assay for Modulators of Hemoglobin Beta Chain Splicing at IVS2 654 locus (AID 910);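 also: HeLa cells stably carrying EGFP split by mutant beta-globin IVS2-654 intron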
# Procedure, shortened: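 HeLa cells stably expressing EGFP interrupted by β-globin IVS2-654 intron, seeded overnight in Opti-MEM/2% FCS, then treated 2 days at 37 °C. Restored splicing read as total peak GFP intensity per well by laser scanning cytometry (488 nm excitation, 500–520 nm emission); 500 nM antisense PNA as control.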
# [9] = Confirmation and Secondary Assay for Modulators of Hemoglobin Beta Chain Splicing at IVS2 705 locus (AID 930);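 also: HeLa cells stably expressing the EGFP-705 splicing reporter; GFP fluorescence per well restored by corrected splicing of the IVS2-705 intron in EGFP; series mostly up to about 46 µM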
# Procedure, shortened: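 HeLa IVS2-705 EGFP reporter cells, 500/well, compound 2 d at 37C; correct splicing yields fluorescent EGFP. Control: 500 nM antisense PNA. Read-out: total peak GFP intensity.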
# [10] = target: Glutathione peroxidase 1 (Homo sapiens) (UniProt P07203); experiment: Primary qHTS Assay for Inhibitors of Recombinant Selenoprotein Glutathione Peroxidase 1 (GPX1) (AID 1845191); also: nearly all actives have a fitted effect of over 65% in size
# Procedure, shortened: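 GR-coupled readout: NADPH consumption tracked by fluorescence, ex 340/em 450 nm, at t=0 and after 15 min at RT. Final mix 10 nM GPX1, 1 mM GSH, 0.5 mM CHP, 0.5 mM NADPH, 100 nM GR, 0.01% BSA, following 30 min enzyme–compound preincubation.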
# [11] = target: Tyrosyl-DNA phosphodiesterase 1 (Homo sapiens) (UniProt Q9NUW8); experiment: Confirmation Assay for Inhibitors of Tyrosyl-DNA Phosphodiesterase (TDP1) (AID 489007); conditions: recombinant human TDP1 enzymatic activity, dose-response; also: potency is read from the fitted curve at half-maximal effect; nearly all actives have a fitted effect of over 40% in size
# Procedure, shortened: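 Compounds are preincubated 15 min at room temperature with 1 nM recombinant human Tdp1. The reaction starts on adding 15 nM FITC-phosphotyrosine DNA substrate, runs 5 min, and is detected by AlphaScreen beads after 10 min.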
# [12] = target: N-terminal Xaa-Pro-Lys N-methyltransferase 1 (Homo sapiens) (UniProt Q9BV86); experiment: Confirmatory qHTS for Inhibitors of N-terminal methyltransferase 1 (NTMT1): MTaseGlo Assay (AID 1645874);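 also: luminescence from SAH made as NTMT1 methylates SPKRIA peptide using SAM; series mostly up to about 100 µM; nearly all actives have a fitted effect of over 65% in size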
# Procedure, shortened: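 SPKRIA peptide at 1 uM was methylated by 125 nM NTMT1 using 100 uM SAM over 30 min at room temperature, following a 15 min compound preincubation. Product SAH was detected luminescently.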
# [13] = target: Rap guanine nucleotide exchange factor 4 (Homo sapiens) (UniProt Q8WZA2); experiment: Confirmatory qHTS for agonist of cAMP-regulated guanine nucleotide exchange factor 4 (EPAC2) (AID 1645884);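 also: nucleotide exchange releases bodipy-GDP from Rap1 and this lowers its fluorescence; nearly all actives have a fitted effect of over 65% in size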
# [14] = target: Rap guanine nucleotide exchange factor 4 (Homo sapiens) (UniProt Q8WZA2); experiment: Confirmatory qHTS for antagonist of cAMP-regulated guanine nucleotide exchange factor 4 (EPAC2) (AID 1645885); also: nearly all actives have a fitted effect of over 25% in size
# [15] = target: Rap guanine nucleotide exchange factor 3 (Homo sapiens) (UniProt O95398); experiment: Counterscreen qHTS for antagonist of cAMP-regulated guanine nucleotide exchange factor 3 (EPAC1) (AID 1645888);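 also: fluorescence loss as bound BODIPY-GDP is released from Rap1B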
# Procedure, shortened: (§1)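 Rap1B–BODIPY-GDP (250 nM) with 50 uM GDP; compounds pin-transferred to 9.74 nM–152 uM final (activator) or from 7.32 nM upwards (inhibitor). Fluorescence Ex/Em 480/540 nm read at 5 and 30 min, then after adding cAMP or buffer, at room temperature.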
# [16] = target: Rap guanine nucleotide exchange factor 3 (Homo sapiens) (UniProt O95398); experiment: Counterscreen qHTS for agonist of cAMP-regulated guanine nucleotide exchange factor 3 (EPAC1) (AID 1645889); also: potency is read from the fitted curve at half-maximal effect; nearly all actives have a fitted effect of over 40% in size
# Procedure, shortened: as §1
# Chain of Furin (Homo sapiens) (P09958 whole entry, looked up): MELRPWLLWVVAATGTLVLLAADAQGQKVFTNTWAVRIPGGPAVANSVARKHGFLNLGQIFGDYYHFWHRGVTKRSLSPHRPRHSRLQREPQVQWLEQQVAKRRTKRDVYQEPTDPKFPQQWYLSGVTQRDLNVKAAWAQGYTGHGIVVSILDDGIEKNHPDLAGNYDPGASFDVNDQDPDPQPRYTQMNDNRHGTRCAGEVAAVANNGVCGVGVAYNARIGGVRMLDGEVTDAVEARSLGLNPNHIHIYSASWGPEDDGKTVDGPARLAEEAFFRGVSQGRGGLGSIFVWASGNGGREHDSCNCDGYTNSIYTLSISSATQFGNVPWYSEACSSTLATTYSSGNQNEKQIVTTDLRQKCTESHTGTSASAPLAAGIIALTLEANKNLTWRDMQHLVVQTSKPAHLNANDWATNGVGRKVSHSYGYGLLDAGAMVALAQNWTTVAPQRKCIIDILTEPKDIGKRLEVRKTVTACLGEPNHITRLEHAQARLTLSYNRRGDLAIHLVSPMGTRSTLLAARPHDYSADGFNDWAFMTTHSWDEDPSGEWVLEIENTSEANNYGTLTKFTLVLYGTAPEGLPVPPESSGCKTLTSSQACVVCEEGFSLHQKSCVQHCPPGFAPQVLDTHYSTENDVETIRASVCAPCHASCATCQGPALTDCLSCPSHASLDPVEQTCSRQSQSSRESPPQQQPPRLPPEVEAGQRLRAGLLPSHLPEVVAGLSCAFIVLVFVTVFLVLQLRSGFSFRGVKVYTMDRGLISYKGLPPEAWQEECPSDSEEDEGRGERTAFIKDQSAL
# Chain of Calcium and integrin-binding protein 1 (Homo sapiens) (Q99828 whole entry, looked up): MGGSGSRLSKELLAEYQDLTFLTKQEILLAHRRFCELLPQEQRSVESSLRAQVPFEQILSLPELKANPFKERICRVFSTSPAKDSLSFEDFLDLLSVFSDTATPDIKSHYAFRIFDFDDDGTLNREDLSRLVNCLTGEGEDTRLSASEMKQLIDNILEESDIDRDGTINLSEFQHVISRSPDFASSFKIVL
# Chain of Rap guanine nucleotide exchange factor 4 (Homo sapiens) (Q8WZA2 whole entry, looked up): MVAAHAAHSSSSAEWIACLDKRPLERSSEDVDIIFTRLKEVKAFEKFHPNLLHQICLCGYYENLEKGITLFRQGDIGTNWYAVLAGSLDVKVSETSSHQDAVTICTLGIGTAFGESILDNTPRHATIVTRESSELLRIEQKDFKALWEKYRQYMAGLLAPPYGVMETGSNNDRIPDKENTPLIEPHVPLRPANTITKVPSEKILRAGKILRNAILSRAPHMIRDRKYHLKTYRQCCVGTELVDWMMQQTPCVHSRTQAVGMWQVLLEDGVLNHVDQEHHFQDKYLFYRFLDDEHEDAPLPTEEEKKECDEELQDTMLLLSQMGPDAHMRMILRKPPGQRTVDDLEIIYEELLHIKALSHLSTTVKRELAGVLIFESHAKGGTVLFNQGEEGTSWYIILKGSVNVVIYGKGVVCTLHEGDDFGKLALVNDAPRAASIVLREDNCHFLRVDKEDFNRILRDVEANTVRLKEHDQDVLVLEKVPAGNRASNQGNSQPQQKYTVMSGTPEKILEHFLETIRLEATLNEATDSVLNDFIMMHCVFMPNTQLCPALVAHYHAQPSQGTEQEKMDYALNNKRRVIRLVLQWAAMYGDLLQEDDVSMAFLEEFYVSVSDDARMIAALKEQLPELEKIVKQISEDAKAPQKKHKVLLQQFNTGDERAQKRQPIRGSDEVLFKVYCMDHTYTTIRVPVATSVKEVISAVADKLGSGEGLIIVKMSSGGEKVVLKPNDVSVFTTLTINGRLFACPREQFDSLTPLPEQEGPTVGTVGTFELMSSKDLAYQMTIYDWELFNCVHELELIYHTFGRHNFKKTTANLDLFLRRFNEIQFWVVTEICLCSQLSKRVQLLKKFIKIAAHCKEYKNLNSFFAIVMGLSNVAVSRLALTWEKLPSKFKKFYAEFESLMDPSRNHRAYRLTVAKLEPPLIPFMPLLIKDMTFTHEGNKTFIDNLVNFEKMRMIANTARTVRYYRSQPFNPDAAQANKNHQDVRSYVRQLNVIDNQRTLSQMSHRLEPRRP
# Chain of Tyrosyl-DNA phosphodiesterase 1 (Homo sapiens) (Q9NUW8 whole entry, looked up): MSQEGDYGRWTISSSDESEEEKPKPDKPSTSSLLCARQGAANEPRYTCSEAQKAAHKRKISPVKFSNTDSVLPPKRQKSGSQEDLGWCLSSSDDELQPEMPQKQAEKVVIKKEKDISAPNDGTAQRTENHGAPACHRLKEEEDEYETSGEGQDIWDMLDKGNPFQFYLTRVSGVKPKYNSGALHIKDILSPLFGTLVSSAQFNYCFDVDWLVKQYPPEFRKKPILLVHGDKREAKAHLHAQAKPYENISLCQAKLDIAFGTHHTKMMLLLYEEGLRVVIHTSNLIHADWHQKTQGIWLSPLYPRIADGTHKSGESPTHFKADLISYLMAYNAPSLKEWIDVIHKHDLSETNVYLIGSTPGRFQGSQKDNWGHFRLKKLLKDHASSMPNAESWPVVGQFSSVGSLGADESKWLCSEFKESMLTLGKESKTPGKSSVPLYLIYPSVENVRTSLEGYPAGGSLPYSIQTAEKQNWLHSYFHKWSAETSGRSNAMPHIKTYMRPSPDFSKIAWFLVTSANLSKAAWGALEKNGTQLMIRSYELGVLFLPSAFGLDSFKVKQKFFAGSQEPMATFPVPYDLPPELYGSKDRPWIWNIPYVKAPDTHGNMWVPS
# Chain of Rap guanine nucleotide exchange factor 3 (Homo sapiens) (O95398 whole entry, looked up): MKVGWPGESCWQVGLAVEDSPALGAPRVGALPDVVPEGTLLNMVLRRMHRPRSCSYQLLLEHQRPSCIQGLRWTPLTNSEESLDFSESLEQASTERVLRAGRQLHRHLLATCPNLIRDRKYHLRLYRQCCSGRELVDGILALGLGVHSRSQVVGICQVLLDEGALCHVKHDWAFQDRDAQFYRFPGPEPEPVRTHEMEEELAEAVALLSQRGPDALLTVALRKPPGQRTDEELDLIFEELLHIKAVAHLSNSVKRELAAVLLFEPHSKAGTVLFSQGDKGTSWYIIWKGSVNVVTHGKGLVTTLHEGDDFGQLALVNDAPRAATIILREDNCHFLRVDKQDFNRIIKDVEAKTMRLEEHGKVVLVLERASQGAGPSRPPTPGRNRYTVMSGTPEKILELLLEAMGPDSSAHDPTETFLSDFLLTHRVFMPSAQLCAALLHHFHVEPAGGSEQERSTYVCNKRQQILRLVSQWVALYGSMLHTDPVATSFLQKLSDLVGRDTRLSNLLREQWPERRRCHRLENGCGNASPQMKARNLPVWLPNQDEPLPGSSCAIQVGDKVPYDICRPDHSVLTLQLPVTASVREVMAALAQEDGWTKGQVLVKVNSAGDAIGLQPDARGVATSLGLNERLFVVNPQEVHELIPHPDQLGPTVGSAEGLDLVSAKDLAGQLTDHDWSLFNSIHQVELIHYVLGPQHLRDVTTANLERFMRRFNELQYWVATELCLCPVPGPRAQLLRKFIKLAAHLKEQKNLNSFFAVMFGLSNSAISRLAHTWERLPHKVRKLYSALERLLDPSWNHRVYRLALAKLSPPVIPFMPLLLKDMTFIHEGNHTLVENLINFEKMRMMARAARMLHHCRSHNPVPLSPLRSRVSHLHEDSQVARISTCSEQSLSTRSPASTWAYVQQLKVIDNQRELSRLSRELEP
# Chain of N-terminal Xaa-Pro-Lys N-methyltransferase 1 (Homo sapiens) (Q9BV86 whole entry, looked up): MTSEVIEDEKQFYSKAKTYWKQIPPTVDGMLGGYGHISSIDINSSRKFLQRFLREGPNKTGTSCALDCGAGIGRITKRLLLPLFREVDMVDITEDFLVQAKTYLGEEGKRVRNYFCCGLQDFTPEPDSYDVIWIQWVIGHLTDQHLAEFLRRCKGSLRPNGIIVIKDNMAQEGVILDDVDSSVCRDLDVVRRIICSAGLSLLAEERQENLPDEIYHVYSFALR
# Chain of Glutathione peroxidase 1 (Homo sapiens) (P07203 whole entry, looked up): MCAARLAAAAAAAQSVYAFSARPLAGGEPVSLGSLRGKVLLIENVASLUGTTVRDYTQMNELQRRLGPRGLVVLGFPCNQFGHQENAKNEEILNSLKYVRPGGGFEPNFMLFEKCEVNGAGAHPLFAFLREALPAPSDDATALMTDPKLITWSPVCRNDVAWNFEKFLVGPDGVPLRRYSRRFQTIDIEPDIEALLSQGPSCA
structure (smiles),measurement,setting,value
CCOC(=O)c1ccc(NC(=O)Cn2nnc(-c3ccc(C(F)(F)F)cc3)n2)cc1,Potency,Furin (Homo sapiens),inactive
same,Potency,[1],inactive
same,Potency,[2],inactive
Cc1c(Cl)cccc1NC(=O)CSc1ncccc1C(=O)Oc1ccccc1Cl,Potency,Furin (Homo sapiens),inactive
same,Potency,[1],inactive
same,Potency,[3],inactive
same,Potency,[2],inactive
O=C(OCC#CCSc1nnc(-c2cc3ccccc3cc2O)o1)c1ccc(F)cc1,Potency,Furin (Homo sapiens),83.5 µM (active)
same,Potency,[1],inactive
same,outcome,[4],inactive
N#C/C(=C\c1ccc(Cl)cc1)c1nc(-c2cc3c(ccc4ccccc43)oc2=O)cs1,Potency,Furin (Homo sapiens),inactive
same,Potency,[1],inactive
same,Potency,[3],inactive
same,Potency,[2],inactive
O=C(OCC#CCSc1nnc(-c2cccc3ccccc23)o1)c1ccc(OC(F)(F)F)cc1,Potency,Furin (Homo sapiens),46.9 µM (active)
same,Potency,[1],inactive
same,Potency,[3],inactive
same,Potency,[2],inactive
same,outcome,[4],inactive
COC(=O)c1ccc(C(=O)Nc2ccc(-c3nc4cc(NC(=O)c5ccc(C(=O)OC)cc5)ccc4o3)cc2)cc1,Potency,Furin (Homo sapiens),inactive
same,Potency,[1],inactive
same,Potency,[3],inactive
same,Potency,[2],inactive
CC(C)(C)c1ccc(S(=O)(=O)Nc2ccc(O)c(Sc3nc4ccccc4s3)c2)cc1,Potency,Furin (Homo sapiens),inactive
same,Potency,[1],35.5 µM (active)
same,Potency,[5],100 µM (active)
O=C(OCC#CCSc1nnc(-c2cccc3ccccc23)o1)c1ccc(SC(F)(F)F)cc1,Potency,Furin (Homo sapiens),52.7 µM (active)
same,Potency,[1],inactive
same,Potency,[2],inactive
same,outcome,[4],inactive
CC(C)c1ccc(NC(=O)c2ccc3oc(=O)c(S(=O)(=O)c4ccc(F)cc4)cc3c2)cc1,Potency,Furin (Homo sapiens),inactive
same,Potency,[6],inactive
same,Potency,[3],56.2 µM (active)
same,Potency,[7],inactive
Cc1c(Cl)cccc1NS(=O)(=O)c1ccc(NS(=O)(=O)c2ccc3c(c2)OCCO3)cc1,Potency,Furin (Homo sapiens),inactive
same,Potency,[1],44.7 µM (active)
same,Potency,[7],141 µM (active)
O=C(OCC#CCSc1nnc(-c2cccc3ccccc23)o1)c1ccc(OC(F)F)cc1,Potency,Furin (Homo sapiens),41.8 µM (active)
same,Potency,[1],inactive
same,Potency,[3],inactive
same,outcome,[4],inactive
O=C(CNC(=O)c1ccc(Cl)cc1)OCc1cc(=O)n2nc(C3CCCCC3)sc2n1,Potency,Furin (Homo sapiens),inactive
same,Potency,[1],inactive
same,Potency,[3],inactive
same,Potency,[2],inactive
NC(Cc1cc(I)c(Oc2cc(I)c(O)c(I)c2)c(I)c1)C(=O)O (configuration not stated),outcome,[8],inactive
same,outcome,[9],inactive
same,Potency,Furin (Homo sapiens),inactive
same,Potency,[1],31.6 µM (active)
same,Potency,[3],22.4 µM (active)
same,Potency,[2],inactive
same,Potency,[10],inactive
O=C(Nc1ccccc1C(=O)OCc1cc(=O)n2nc(C3CC3)sc2n1)c1ccc(Cl)cc1,Potency,Furin (Homo sapiens),41.8 µM (active)
same,Potency,[1],inactive
same,Potency,[3],inactive
same,Potency,[2],inactive
O=C(CSc1nnc(-c2cccc([S+](=O)([O-])NC3CCCC3)c2)n1-c1ccccc1)Nc1ccc(C(=O)O)cc1,Potency,Furin (Homo sapiens),inactive
same,Potency,[1],inactive
same,Potency,[2],inactive
O=C(OCC#CCSc1nnc(-c2cccc3ccccc23)o1)c1cc(F)c(F)c(F)c1,Potency,Furin (Homo sapiens),46.9 µM (active)
same,Potency,[1],inactive
same,Potency,[2],inactive
same,outcome,[4],inactive
COc1ccc(S(=O)(=O)c2c(Nc3cccc(Cl)c3)sc(C(=O)c3ccccc3)c2N)cc1,Potency,Furin (Homo sapiens),52.7 µM (active)
same,Potency,[1],inactive
same,Potency,[2],inactive
COc1ccc(/C=C(\C#N)c2nc(-c3cc4c(ccc5ccccc54)oc3=O)cs2)cc1O,Potency,Furin (Homo sapiens),inactive
same,Potency,[6],inactive
CC(C)c1nn2c(=O)cc(COC(=O)c3ccc(NC(=O)CCc4ccccc4)cc3)nc2s1,Potency,Furin (Homo sapiens),inactive
same,Potency,[1],inactive
same,Potency,[2],inactive
O=C(OCC#CCSc1nnc(-c2ccc(F)cc2)o1)c1ccc(F)cc1,Potency,Furin (Homo sapiens),inactive
same,Potency,[1],inactive
same,Potency,[3],inactive
same,Potency,[2],inactive
same,outcome,[4],inactive
O=c1oc2ccc3ccccc3c2cc1-c1nnc(Nc2ccc(Cl)cc2Cl)s1,Potency,Furin (Homo sapiens),inactive
same,Potency,[1],inactive
same,Potency,[2],inactive
CC(C)c1nn2c(=O)cc(COC(=O)c3ccc(NC(=O)COc4ccccc4)cc3)nc2s1,Potency,Furin (Homo sapiens),inactive
same,Potency,[1],inactive
same,Potency,[3],inactive
same,Potency,[2],inactive
CCOC(=O)c1cccc(NC(=O)CSc2ncc3c(n2)-c2ccc(Cl)cc2N(Cc2ccccc2)S3(=O)=O)c1,Potency,Furin (Homo sapiens),inactive
same,Potency,[6],inactive
same,Potency,[3],44.7 µM (active)
same,Potency,[7],inactive
O=S(=O)(Nc1ccc(O)c(NS(=O)(=O)c2ccccc2)c1)c1ccccc1,Potency,Furin (Homo sapiens),inactive
same,Potency,[1],inactive
same,Potency,[2],inactive
same,outcome,[4],inactive
O=C(COc1ccccc1F)Nc1ccc(C(=O)OCc2cc(=O)n3nc(C4CC4)sc3n2)cc1,Potency,Furin (Homo sapiens),inactive
same,Potency,[1],inactive
same,Potency,[2],inactive
CCCCc1nn2c(=O)cc(COC(=O)c3cccc(NC(=O)c4cccc(Cl)c4)c3)nc2s1,Potency,Furin (Homo sapiens),29.6 µM (active)
same,Potency,[1],inactive
same,Potency,[2],inactive
O=C(OCC#CCSc1nnc(-c2ccccc2F)o1)c1ccc(F)cc1,Potency,Furin (Homo sapiens),inactive
same,Potency,[1],inactive
same,Potency,[3],inactive
same,Potency,[2],inactive
same,outcome,[4],inactive
CCOC(=O)c1c(-c2ccc(C)cc2)csc1NC(=O)c1cc(-c2ccc(Cl)cc2)on1,Potency,Furin (Homo sapiens),inactive
same,Potency,[1],inactive
same,Potency,[2],inactive
O=C(O)COc1ccc(-c2nccc3c2C(=O)N(Cc2cccc(C(F)(F)F)c2)CC(COc2ccccc2)O3)cc1 (configuration not stated),Potency,Furin (Homo sapiens),inactive
same,Potency,[6],inactive
same,Potency,[5],39.8 µM (active)
same,Potency,[2],inactive
O=C(OCC#CCSc1nnc(-c2cccc3ccccc23)o1)c1ccc(F)c(F)c1,Potency,Furin (Homo sapiens),59.1 µM (active)
same,Potency,[3],inactive
same,Potency,[2],inactive
same,outcome,[4],inactive
Cc1cccc(C)c1-n1c(SCC(=O)Nc2ccc(C(=O)O)cc2)nnc1-c1cccc([S+](=O)([O-])N2CCCC2)c1,Potency,Furin (Homo sapiens),inactive
same,Potency,[6],inactive
same,Potency,[7],70.8 µM (active)
same,Potency,[5],89.1 µM (active)
same,Potency,[2],inactive
COc1ccc(C(=O)Nc2ccc(C(=O)OCc3cc(=O)n4nc(C(C)C)sc4n3)cc2)cc1,Potency,Furin (Homo sapiens),59.1 µM (active)
same,Potency,[6],inactive
same,Potency,[2],inactive
N#C/C(=C\c1ccc(-c2ccc(Cl)c(C(=O)O)c2)o1)c1nc2ccccc2[nH]1,Potency,[11],112 µM (active)
same,Potency,Furin (Homo sapiens),inactive
same,Potency,[6],inactive
same,Potency,[3],22.4 µM (active)
same,Potency,[7],126 µM (active)
same,Potency,[2],inactive
same,Potency,[12],inactive
same,outcome,[13],inactive
same,"activity change, negative = inhibition",[14],-25.6% [at 12.7 µM]
same,outcome,[15],inactive
same,Potency,[16],79.4 µM (active)
